These results are taken from PubChem BioAssay AID651903 (Broad Institute, 2012).

Each structure is given as a SMILES string. In all, about 22,000 compounds went through this assay and about 1,100 (5%) were called active. Cut-off read from the data, not from the text of the source: active = activity score above about 55%; inconclusive = no clear call, values can overlap the other calls; inactive = below that. The list comes from a sample in which actives are over-represented; it also holds similar structures and randomly drawn compounds.

This assay can be described thus: T. cruzi growth inside host cells – cell-based, plate reader, single point, set 2, primary screen (AID 651903).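 Note: parasites and compound incubated about four days before reading; 0% = median of neutral control wells.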 The following applies: intracellular Trypanosoma cruzi in host cells, at 5.01 µM, hits give high values.
For `Cc1ccc(S(=O)(=O)Nc2ccc3c(c2)CC(=O)N([C@@H](C)CO)C[C@H](C)[C@H](CN(C)Cc2ccc(C(=O)Nc4ccccc4N)cc2)O3)cc1`, the activity score (inhibition) was 66.2% (active).

On to `C[C@H]1CN([C@@H](C)CO)C(=O)Cc2cc(NS(=O)(=O)c3ccc(Cl)cc3)ccc2O[C@@H]1CN(C)S(=O)(=O)c1ccccc1`, for which the activity score (inhibition) was 9.06% (inactive). The value for `C[C@@H]1CN([C@@H](C)CO)C(=O)c2cccc(NC(=O)Nc3ccc4c(c3)OCO4)c2O[C@H]1CN(C)C(=O)Nc1cccc2ccccc12` was -8.82% (inactive); that for `COc1ccc(NC(=O)Nc2ccc3c(c2)CC(=O)N([C@@H](C)CO)C[C@H](C)[C@H](CN(C)C(=O)Nc2ccc4c(c2)OCO4)O3)cc1` was -16.4% (inactive); that for `Cc1ccc(S(=O)(=O)N(C)C[C@H]2Oc3c(NS(=O)(=O)c4cn(C)cn4)cccc3C(=O)N([C@@H](C)CO)C[C@H]2C)cc1` was -10.8% (inactive).

With `Cc1ccc(S(=O)(=O)N(C)C[C@H]2OCCCC[C@@H](C)Oc3ccc(NS(C)(=O)=O)cc3C(=O)N([C@H](C)CO)C[C@@H]2C)cc1`, the activity score (inhibition) was 4.35% (inactive).

In the case of `Cc1ccc(S(=O)(=O)N(C)C[C@@H]2Oc3ccc(NS(=O)(=O)c4c(C)noc4C)cc3CC(=O)N([C@H](C)CO)C[C@H]2C)cc1`, the activity score (inhibition) is 4.67% (inactive). Regarding `Cc1noc(C)c1NC(=O)Nc1ccc2c(c1)C(=O)N([C@H](C)CO)C[C@H](C)[C@H](CN(C)S(=O)(=O)c1cccs1)O2`, the activity score (inhibition) is 2.68% (inactive). Take `C[C@H](CO)N1C[C@H](C)[C@@H](CN(C)C)Oc2ccc(N(C)C)cc2C1=O`: the activity score (inhibition) was -14.7% (inactive). For the compound `C[C@H](CO)N1C[C@H](C)[C@@H](CN(C)Cc2ccccc2)Oc2c(NC(=O)CCCCCC(=O)Nc3ccccc3N)cccc2C1=O`, the activity score (inhibition) is 75.8% (active). For the compound `COc1ccc(NC(=O)N(C)C[C@@H]2Oc3ncc(-c4cccc(OC)c4)cc3C(=O)N([C@H](C)CO)C[C@@H]2C)cc1`, the activity score (inhibition) is 16.6% (inactive).

Take `Cc1noc(C)c1S(=O)(=O)Nc1ccc2c(c1)C(=O)N([C@@H](C)CO)C[C@H](C)[C@H](CN(C)Cc1ccc(C(=O)Nc3ccccc3N)cc1)O2`: the activity score (inhibition) is 74% (active).

In the case of `Cc1ccc(S(=O)(=O)Nc2ccc3c(c2)C(=O)N([C@@H](C)CO)C[C@@H](C)[C@H](CN(C)Cc2ccc(C(F)(F)F)cc2)O3)cc1`, the activity score (inhibition) is 52.7% (inactive). For the compound `C[C@H]1CN([C@@H](C)CO)C(=O)Cc2cc(NC(=O)Nc3cccc4ccccc34)ccc2O[C@H]1CN(C)CC1CC1`, the activity score (inhibition) is -24.3% (inactive). Turning to `C[C@H]1CN([C@@H](C)CO)C(=O)Cc2cc(NS(=O)(=O)c3cccs3)ccc2O[C@@H]1CN(C)Cc1ccc(Oc2ccccc2)cc1`, the activity score (inhibition) was 42.4% (inactive). As for `C[C@H](CO)N1C[C@H](C)[C@H](CN(C)S(=O)(=O)c2cccs2)Oc2ccc(NS(=O)(=O)c3ccc(Cl)cc3)cc2CC1=O`, the activity score (inhibition) is -17% (inactive). In the case of `C[C@H]1CN([C@@H](C)CO)C(=O)c2cccc(NC(=O)CCCCCC(=O)Nc3ccccc3N)c2O[C@@H]1CN(C)S(=O)(=O)c1cn(C)cn1`, the activity score (inhibition) is -40.6% (inactive). Consider `C[C@@H]1CN([C@@H](C)CO)C(=O)Cc2cc(NC(=O)Nc3cccc4ccccc34)ccc2O[C@@H]1CN(C)CC1CCCCC1`, for which the activity score (inhibition) is 59.9% (active). `C[C@H](CO)N1C[C@H](C)[C@H](CN(C)Cc2ccc3c(c2)OCO3)Oc2c(NS(=O)(=O)c3ccccc3)cccc2C1=O`: the activity score (inhibition) is 4.5% (inactive). Turning to `Cc1noc(C)c1NC(=O)Nc1ccc2c(c1)CC(=O)N([C@@H](C)CO)C[C@@H](C)[C@@H](CN(C)Cc1ccc(Cl)c(Cl)c1)O2`, the activity score (inhibition) was 0.719% (inactive).

As for `C[C@@H]1CN([C@@H](C)CO)C(=O)Cc2cc(NC(=O)Nc3ccccc3)ccc2O[C@@H]1CN(C)S(=O)(=O)c1ccc(F)cc1`, the activity score (inhibition) was 5.25% (inactive).

On to `COc1ccc(CN(C)C[C@@H]2Oc3ccc(NC(=O)Nc4ccc5c(c4)OCO5)cc3CC(=O)N([C@H](C)CO)C[C@H]2C)cc1`, for which the activity score (inhibition) was 26.4% (inactive).

As for `Cc1ccc(S(=O)(=O)Nc2cccc3c2O[C@H](CN(C)CC2CCCCC2)[C@H](C)CN([C@H](C)CO)C3=O)cc1`, the activity score (inhibition) is 2.35% (inactive). In the case of `C[C@@H]1CN([C@H](C)CO)C(=O)Cc2cc(NC(=O)CCCN(C)C)ccc2O[C@@H]1CN(C)Cc1ccc(Oc2ccccc2)cc1`, the activity score (inhibition) is -28.8% (inactive).

Consider `C[C@H](CO)N1C[C@H](C)[C@H](CN(C)C(=O)Nc2cccc3ccccc23)Oc2ncc(C#Cc3ccccc3)cc2C1=O`, for which the activity score (inhibition) was 67.5% (active). With `C[C@@H]1CN([C@H](C)CO)C(=O)Cc2cc(NC(=O)c3ccncc3)ccc2O[C@H]1CN(C)Cc1ccc(-c2ccccc2)cc1`, the activity score (inhibition) is 57.2% (active). For the compound `Cc1noc(C)c1S(=O)(=O)N(C)C[C@H]1Oc2ccc(NC(=O)Nc3cccc4ccccc34)cc2CC(=O)N([C@@H](C)CO)C[C@H]1C`, the activity score (inhibition) is 23.8% (inactive). For the compound `COc1ccc(S(=O)(=O)Nc2cccc3c2O[C@@H](CN(C)S(=O)(=O)c2ccc(F)cc2)[C@H](C)CN([C@H](C)CO)C3=O)cc1`, the activity score (inhibition) was -4.59% (inactive). As to `C[C@@H]1CN([C@H](C)CO)C(=O)c2cccc(NC(=O)c3nc4ccccc4s3)c2O[C@@H]1CN(C)C`, the activity score (inhibition) was -35.8% (inactive). Regarding `COc1ccc(S(=O)(=O)N(C)C[C@H]2OCCCC[C@@H](C)Oc3ccc(NC(=O)c4ccncc4)cc3C(=O)N([C@H](C)CO)C[C@@H]2C)cc1`, the activity score (inhibition) was -7.48% (inactive). As to `C[C@H]1CN([C@@H](C)CO)C(=O)c2cccc(NS(=O)(=O)c3ccccc3)c2O[C@@H]1CN(C)S(=O)(=O)c1cn(C)cn1`, the activity score (inhibition) was -19.1% (inactive).

On to `C[C@H]1CN([C@@H](C)CO)C(=O)Cc2cc(NC(=O)NC3CCCCC3)ccc2O[C@@H]1CN(C)Cc1ccc(Oc2ccccc2)cc1`, for which the activity score (inhibition) is 75.3% (active). `CC(C)NC(=O)N(C)C[C@@H]1Oc2c(cccc2N(C)C)C(=O)N([C@H](C)CO)C[C@@H]1C`: the activity score (inhibition) was -30.9% (inactive). Take `COc1ccc(NC(=O)Nc2ccc3c(c2)CC(=O)N([C@H](C)CO)C[C@H](C)[C@H](CN(C)S(=O)(=O)c2ccccc2)O3)cc1`: the activity score (inhibition) is -4.14% (inactive). As for `C[C@@H]1CN([C@@H](C)CO)C(=O)c2cc(NS(=O)(=O)c3ccccc3)ccc2O[C@@H]1CN(C)Cc1ccc(C(=O)Nc2ccccc2N)cc1`, the activity score (inhibition) was 34.8% (inactive). Consider `C[C@@H]1CCCCO[C@@H](CN(C)C(=O)Nc2ccccc2)[C@@H](C)CN([C@H](C)CO)C(=O)c2cc(NC(=O)Nc3ccc(F)cc3)ccc2O1`, for which the activity score (inhibition) was 7.86% (inactive).
